18 compounds from PubChem BioAssay AID624305 (National Center for Advancing Translational Sciences (NCATS), 2012) can be followed below.

Results filed as inconclusive are left out. Entries that show only a call come without a potency. A number with no mark means an inactive call. Calls of active or inactive are those of the source. The call rests on the fitted dose curve; in most records, active means well fitted activation curve with a large enough effect; inconclusive means small, poorly fitted or top-dose-only effect; inactive means no such curve, though single readings can be large or run the other way.
Potency means the concentration at half of the fitted maximal effect.

This assay can be described thus: qHTS assay for re-activators of p53 using a Luc reporter: Hit Validation. Further: nearly all actives have a fitted effect of over 75% in size. Particulars: p53-responsive luciferase reporter cells, luminescence, H1299 line expressing heat-sensitive Ala138Val p53; series mostly up to 46.1 µM. The method in brief:
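Hit confirmation with a 1:5 dilution series, at 37 deg C for 24 hrs, in H1299 cells co-expressing temperature-sensitive p53-A138V and p53-responsive luciferase. Nocodazole served as control; luminescence read after 10 min with detection reagent.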
(In general: Quantitative high-throughput screening tests each substance at several concentrations.)
As for `Cc1cc(Oc2ccccc2)nc(-c2ccccc2O)n1`, the Potency result is “inactive”. Still for that read-out and setting: the result for `COc1ccc(-c2cc(C(F)(F)F)nc(-n3ccnc3C)n2)cc1` reads “inactive”; that for `Cc1ccc(CCc2nnc(SCC(=O)Nc3cccc(Cl)c3)n2-c2ccccc2)o1`, “inactive”. `CC(=O)NC1=C(Nc2ccc(N(C)C)cc2)C(=O)c2ccccc2C1=O`: the Potency was 9.2 µM (active). As for `COc1ccc2oc(-c3cccc(NC(=O)CSc4ccc(Cl)cc4)c3)nc2c1`, the activation is -2.44% [at 9.22 µM].

As to `CCn1c(=O)c2ccccc2n(Cc2ccccc2C)c1=O`, the Potency result was “inactive”. On the same count and under the same terms, the figure for `Cc1cccc(-c2noc(CCC(=O)N3CCN(c4cc(C)ccc4C)CC3)n2)c1` is 23.1 µM (active). On the same count and under the same terms, the result for `c1ccc(-c2csc(Nc3ncccn3)n2)cc1` reads 2.31 µM (active); that for `O=C(CC1NC2CCCCC2NC1=O)Nc1ccc2c(c1)OCO2` (stereo not drawn), “inactive”. The same measure, in the same setting: the result for `CS(=O)(=O)c1ccc2nc(NC(=O)c3ccco3)sc2c1` reads 14.6 µM (active); that for `CCCCOC(=O)c1ccc(NC(=O)CSc2nncn2C)cc1`, “inactive”.

Turning to `O=C(Nc1cccc(N=Cc2cc(Cl)cc(Br)c2O)c1)c1ccco1`, the Potency result is “inactive”. On to `Cc1ccn2c(c1)nc(=S)n2C(=O)c1ccccc1`, for which the Potency is 0.731 µM (active).

For `Nc1nc2ccc(N3CCOCC3)cc2s1`, the Potency entry was “inactive”. On the same count and under the same terms, the entry for `O=C(Nc1ccc(Cl)cn1)C1CCN(c2ncnc3c2nc2n3CCCCC2)CC1` is “inactive”. Same read-out and setting: the result for `O=C(CN1C(=O)NC2(CCCc3ccccc32)C1=O)c1ccc(F)cc1` (stereo not drawn) reads “inactive”; that for `C=CCn1c(P(C)(=O)O)nc2ccccc21`, “inactive”. On the same count and under the same terms, the result for `Cc1ccc(C)c(C(=O)COC(=O)c2n[nH]c3ccccc23)c1` reads 18.4 µM (active).
